ADAM10 inh: ADAM10 inhibition, QFRET primary screen. inhibition, % at 7 µM. 370,000 compounds, 0.62% hits. O14672. recombinant ADAM10, EDANS/DABCYL FRET peptide cleavage, 3 h;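 active = inhibition above a per-campaign cutoff equal to the mean of compounds falling between control-based bounds plus 3 SD, cut at about 20% in these data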;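 also: 0% = DMSO wells while the 100% control is not disclosed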
ADAM17 inh: inhibitors of human ADAM17; AID 720648; recombinant ADAM17, EDANS/DABCYL FRET peptide cleavage; P78536; 370,000 compounds, 0.83% hits; inhibition, % at 6.95 µM;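 active = inhibition above the mean of compounds lying between control limits plus 3 SD, set per campaign, cut at about 8.5% in these data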;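 also: 0% = DMSO-only wells as the low control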
V-ATPase pH: alters yeast V-ATPase proton transport; S. cerevisiae, pHLuorin cytosolic pH fluorescence; response, % at 10 µM; 350,000 compounds, 0.37% hits; AID 504577; in the data active = response mostly above about 7.3%, no sharp cut-off; inactive = mostly below about 5.4%; also: actives read high
proKLK7 act: proKLK7 (human) activation, primary screen; P49862; purified proKLK7, EDANS-DABCYL substrate fluorescence; 100% is mature enzyme control, 0% vehicle; activation, % at 7 µM; 370,000 compounds, 0.9% hits; AID 652039;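 active = activation above the mean of all tested compounds plus 3 SD, computed per campaign excluding outliers beyond control limits, cut at about 13% in these data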
Target sequence (P49862 whole entry, looked up): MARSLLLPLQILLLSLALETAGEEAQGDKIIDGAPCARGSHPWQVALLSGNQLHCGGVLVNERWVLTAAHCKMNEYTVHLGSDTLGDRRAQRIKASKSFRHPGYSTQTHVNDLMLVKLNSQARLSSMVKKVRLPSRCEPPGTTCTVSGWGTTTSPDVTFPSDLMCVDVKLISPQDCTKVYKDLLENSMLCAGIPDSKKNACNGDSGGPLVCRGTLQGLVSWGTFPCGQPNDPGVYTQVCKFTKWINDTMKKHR
ADAM10 counter: counter-screen for ADAM17 exosite inhibitors: inhibitors of human ADAM10; shares compounds with ADAM17 inh; recombinant ADAM10, EDANS/DABCYL FRET peptide cleavage, 3 h; inhibition, % at 6.95 µM; 2,900 compounds, 47% hits;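 active = mean inhibition over the triplicate runs exceeds the activity threshold set in the earlier primary screen, cut at about 20% in these data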;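 also: 0% = DMSO wells and 100% = marimastat wells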
ADAM17 confirm: human ADAM17 inhibition, confirmation | shares compounds with ADAM17 inh | recombinant ADAM17, EDANS/DABCYL QFRET peptide cleavage | inhibition, % at 6.95 µM | 2,900 compounds, 65% hits;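 active = mean inhibition across replicates above the hit cutoff set in the primary screen, cut at about 8.5% in these data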;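 also: 0% = DMSO wells and 100% = marimastat wells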
* marks the source's active call; other numbers are inactive results; / = no result shown. In the library only some 2.3% were active in any assay of this set; here they are far more common.

SMILES	ADAM10 inh	ADAM17 inh	V-ATPase pH	proKLK7 act	ADAM10 counter	ADAM17 confirm
Cc1nc2ccccc2c(=O)n1CCCN1CCOCC1	3	-1	-1	0	/	/
O=C(NC(Cc1c[nH]c2ccccc12)C(=O)OCC(=O)c1cccc2ccccc12)c1cccs1 (stereo not given)	10	9.5*	-2	-6	9	8.9*
NS(=O)(=O)c1ccc(N/N=C/C=C/c2ccccc2[N+](=O)[O-])cc1	17	8.7*	2	0	19	19*
Clc1c2c(nc3ccccc13)CCC2	-4	-1	0	0	/	/
CCOC(=O)c1c(NC(=O)C2C3CCC(O3)C2C(=O)O)sc(C)c1-c1ccc(F)cc1 (stereo not given)	-4	-7	3	0	/	/
CCCN1C(=O)c2n[nH]c(C(C)C)c2C1c1cccc(C(F)(F)F)c1 (stereo not given)	-2	-3	/	0	/	/
CC(C)(C)OC(=O)C[C@H]1C/C=C\C[C@H](CC(=O)N[C@H](CO)Cc2ccccc2)C(=O)N[C@@H](Cc2ccccc2)COC1=O	9	12*	0	0	4	4
COc1c(OC(C)=O)ccc(/C=C/c2ccc3cccc(OCc4ccccc4)c3n2)c1[N+](=O)[O-]	16	9.7*	-4	-1	14	9.2*
C=CCNC(=S)NNC(=O)c1ccc(C)c(Cl)c1	12	12*	-3	-1	-2	1
COc1ccc(CCC(=O)N(C)CC(=O)Nc2cc(C)ccc2C)cc1	-6	-3	-1	0	/	/
C[C@H]1CC[C@@]2(O[C@@H](CCO)C[C@@H](O)[C@@H]2O)O1	5	-2	-4	0	/	/
COc1ccc(Sc2cccc3c2S(=O)(=O)N(C2CC2)C[C@@H](COCc2ccccc2)O3)cc1OC	9	4	/	0	/	/
Cc1ccc(S(=O)(=O)N2CCC(C(=O)OC(C)C(=O)NCc3ccccc3)CC2)cc1C (stereo not given)	15	9.7*	0	0	7	7
S=C(Nc1cc(Cl)cc(Cl)c1)NC(c1ccccc1)c1ccccc1	11	4	/	/	/	/
O=C(C[C@H]1C/C=C\CC[C@@H](Cc2ccc(F)cc2)C(=O)O[C@@H](c2ccccc2)CNC1=O)N[C@H](CO)Cc1ccccc1	7	13*	2	0	17	12*
C/C(=N\NC(=S)NCc1ccccc1)c1ccc2ccccc2c1OC(F)F	18	12*	1	-1	4	8
Cc1cccc(OCCC(=O)Nc2ccc(C)c(S(=O)(=O)N3CCCCC3)c2)c1	26*	14*	2	1	36*	18*
COC(=O)[C@H](CC(C)C)N(CCCc1cn(Cc2ccccc2)nn1)S(=O)(=O)c1ccccc1Br	19	13*	/	0	36*	15*
CCOC(=O)c1c(-c2ccccc2)oc2ccc(OC(C)=O)cc12	-75	-26	9	-5	/	/
COc1ccc(-c2nn(-c3ccccc3)cc2/C=N/NC(=O)c2cccc(S(=O)(=O)Nc3ccccc3Cl)c2)cc1	-36	9.2*	1	-11	-218	-31
N#CC(C#N)=C1C=C2C=C(N3CCOCC3)CCC2CC1 (stereo not given)	-22	-5	16	5	/	/
O=C(CC1SC(=Nc2ccccc2)N(CCc2c[nH]c3ccccc23)C1=O)Nc1ccccc1F (stereo not given)	14	9.9*	1	0	24*	13*
CNC(C)C#Cc1ccc2oc3cc(C)c(C)cc3c(=O)c2c1 (stereo not given)	-97	-30	-6	-2	/	/
N#Cc1c(N)n(CCOC(=O)c2cccc(Br)c2)c2nc3ccccc3nc12	-268	-85	-1	-22	/	/
CCCCCCCCN1C(=O)[C@@H](CC(=O)NCC2CCCCC2)C[C@@]2(C(=O)OC)C1=C[C@H](COCc1ccccc1)O[C@@H]2C	-7	-4	/	0	/	/

Screening data: PubChem, several laboratories
